These results are taken from the supplement of paper PMC10849652.

Targets with a hit are over-represented here; the source holds about 7,900 in all. About 0.6% of all pairs of compound and target were hits.

Sequence of UniProt O43181 (O43181 whole entry, looked up): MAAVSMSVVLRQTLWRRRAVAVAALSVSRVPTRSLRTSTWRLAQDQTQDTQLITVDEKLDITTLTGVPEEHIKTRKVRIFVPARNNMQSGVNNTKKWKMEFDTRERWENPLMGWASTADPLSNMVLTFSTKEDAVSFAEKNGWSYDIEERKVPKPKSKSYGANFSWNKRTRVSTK
Sequence of UniProt P55786 (P55786 whole entry, looked up): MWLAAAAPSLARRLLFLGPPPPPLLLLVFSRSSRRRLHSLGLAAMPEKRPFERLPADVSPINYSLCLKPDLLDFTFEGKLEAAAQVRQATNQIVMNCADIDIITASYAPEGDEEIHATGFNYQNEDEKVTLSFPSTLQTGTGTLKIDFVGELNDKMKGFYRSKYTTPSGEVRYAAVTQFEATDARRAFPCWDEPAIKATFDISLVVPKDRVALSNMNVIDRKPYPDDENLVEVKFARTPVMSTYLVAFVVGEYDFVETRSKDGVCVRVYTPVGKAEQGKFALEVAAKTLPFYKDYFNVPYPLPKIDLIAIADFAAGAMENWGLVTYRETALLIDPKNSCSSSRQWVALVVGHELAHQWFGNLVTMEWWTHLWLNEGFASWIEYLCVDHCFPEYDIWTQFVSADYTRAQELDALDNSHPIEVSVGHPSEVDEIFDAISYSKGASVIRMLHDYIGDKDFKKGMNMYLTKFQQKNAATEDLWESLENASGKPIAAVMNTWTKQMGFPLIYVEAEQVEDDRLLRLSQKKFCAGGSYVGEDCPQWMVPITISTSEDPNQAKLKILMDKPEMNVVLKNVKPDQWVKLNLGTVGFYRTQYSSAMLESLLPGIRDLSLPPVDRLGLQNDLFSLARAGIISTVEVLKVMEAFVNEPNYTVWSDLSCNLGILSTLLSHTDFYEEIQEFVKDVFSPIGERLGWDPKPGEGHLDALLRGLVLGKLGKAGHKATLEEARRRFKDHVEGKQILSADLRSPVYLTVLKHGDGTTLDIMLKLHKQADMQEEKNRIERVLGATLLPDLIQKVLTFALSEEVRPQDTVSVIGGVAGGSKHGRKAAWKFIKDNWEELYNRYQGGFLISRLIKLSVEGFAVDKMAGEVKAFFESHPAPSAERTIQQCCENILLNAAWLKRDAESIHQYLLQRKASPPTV
Sequence of UniProt Q969V5 (Q969V5 whole entry, looked up): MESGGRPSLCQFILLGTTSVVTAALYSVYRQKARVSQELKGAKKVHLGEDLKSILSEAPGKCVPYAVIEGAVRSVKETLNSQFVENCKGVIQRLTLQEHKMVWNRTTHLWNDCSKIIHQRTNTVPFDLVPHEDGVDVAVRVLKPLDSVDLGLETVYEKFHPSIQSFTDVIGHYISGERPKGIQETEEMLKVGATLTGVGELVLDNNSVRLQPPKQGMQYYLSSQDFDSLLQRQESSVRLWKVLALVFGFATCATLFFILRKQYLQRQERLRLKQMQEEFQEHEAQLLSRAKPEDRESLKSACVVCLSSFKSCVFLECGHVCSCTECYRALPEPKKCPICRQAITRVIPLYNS
Sequence of UniProt Q9BUB5 (Q9BUB5 whole entry, looked up): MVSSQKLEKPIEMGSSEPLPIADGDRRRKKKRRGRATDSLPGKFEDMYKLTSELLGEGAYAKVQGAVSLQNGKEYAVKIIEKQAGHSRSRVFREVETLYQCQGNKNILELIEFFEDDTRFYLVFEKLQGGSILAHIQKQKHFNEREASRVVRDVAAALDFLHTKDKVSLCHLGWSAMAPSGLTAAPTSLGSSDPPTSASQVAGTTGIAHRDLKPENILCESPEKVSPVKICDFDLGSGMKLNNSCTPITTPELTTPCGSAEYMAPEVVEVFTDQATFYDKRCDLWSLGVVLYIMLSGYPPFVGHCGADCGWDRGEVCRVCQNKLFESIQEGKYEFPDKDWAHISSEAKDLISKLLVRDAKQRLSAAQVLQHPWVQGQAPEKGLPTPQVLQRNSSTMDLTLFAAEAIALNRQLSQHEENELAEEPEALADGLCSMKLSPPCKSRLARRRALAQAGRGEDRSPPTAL
Sequence of UniProt Q9Y314 (Q9Y314 whole entry, looked up): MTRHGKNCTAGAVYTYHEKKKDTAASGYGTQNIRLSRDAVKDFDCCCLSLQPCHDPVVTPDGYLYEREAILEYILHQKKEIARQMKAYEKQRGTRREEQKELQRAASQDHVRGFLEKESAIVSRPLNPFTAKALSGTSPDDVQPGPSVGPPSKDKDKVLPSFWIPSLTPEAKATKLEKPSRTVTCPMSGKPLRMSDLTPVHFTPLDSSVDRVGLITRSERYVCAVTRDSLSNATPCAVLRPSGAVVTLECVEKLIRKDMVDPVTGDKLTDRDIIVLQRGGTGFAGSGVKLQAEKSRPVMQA
Sequence of UniProt Q96H55 (Q96H55 whole entry, looked up): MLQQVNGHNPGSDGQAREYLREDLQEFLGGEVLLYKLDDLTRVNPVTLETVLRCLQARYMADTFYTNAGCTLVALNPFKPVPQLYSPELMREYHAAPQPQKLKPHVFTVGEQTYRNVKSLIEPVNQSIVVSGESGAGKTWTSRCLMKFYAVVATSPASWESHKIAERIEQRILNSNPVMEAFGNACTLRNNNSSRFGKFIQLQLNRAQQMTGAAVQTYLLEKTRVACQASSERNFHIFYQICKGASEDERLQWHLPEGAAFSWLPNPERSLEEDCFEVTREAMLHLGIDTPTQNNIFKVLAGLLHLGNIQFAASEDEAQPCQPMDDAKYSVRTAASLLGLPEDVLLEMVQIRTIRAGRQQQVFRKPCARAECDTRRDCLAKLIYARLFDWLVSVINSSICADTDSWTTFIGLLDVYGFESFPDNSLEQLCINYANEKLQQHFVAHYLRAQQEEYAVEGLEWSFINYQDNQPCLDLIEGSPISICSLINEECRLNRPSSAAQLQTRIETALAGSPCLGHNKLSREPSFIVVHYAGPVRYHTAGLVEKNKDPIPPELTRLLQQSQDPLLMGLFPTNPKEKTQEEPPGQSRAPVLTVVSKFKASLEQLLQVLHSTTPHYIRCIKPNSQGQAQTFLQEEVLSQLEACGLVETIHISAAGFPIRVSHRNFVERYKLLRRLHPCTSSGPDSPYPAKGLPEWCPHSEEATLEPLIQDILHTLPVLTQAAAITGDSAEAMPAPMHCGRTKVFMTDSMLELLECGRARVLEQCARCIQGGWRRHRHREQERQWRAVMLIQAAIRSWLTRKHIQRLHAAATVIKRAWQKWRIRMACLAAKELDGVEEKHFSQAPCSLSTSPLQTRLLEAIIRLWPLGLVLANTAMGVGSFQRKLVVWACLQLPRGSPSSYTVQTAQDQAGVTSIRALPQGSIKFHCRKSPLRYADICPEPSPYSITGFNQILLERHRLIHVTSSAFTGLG
Sequence of UniProt Q15003 (Q15003 whole entry, looked up): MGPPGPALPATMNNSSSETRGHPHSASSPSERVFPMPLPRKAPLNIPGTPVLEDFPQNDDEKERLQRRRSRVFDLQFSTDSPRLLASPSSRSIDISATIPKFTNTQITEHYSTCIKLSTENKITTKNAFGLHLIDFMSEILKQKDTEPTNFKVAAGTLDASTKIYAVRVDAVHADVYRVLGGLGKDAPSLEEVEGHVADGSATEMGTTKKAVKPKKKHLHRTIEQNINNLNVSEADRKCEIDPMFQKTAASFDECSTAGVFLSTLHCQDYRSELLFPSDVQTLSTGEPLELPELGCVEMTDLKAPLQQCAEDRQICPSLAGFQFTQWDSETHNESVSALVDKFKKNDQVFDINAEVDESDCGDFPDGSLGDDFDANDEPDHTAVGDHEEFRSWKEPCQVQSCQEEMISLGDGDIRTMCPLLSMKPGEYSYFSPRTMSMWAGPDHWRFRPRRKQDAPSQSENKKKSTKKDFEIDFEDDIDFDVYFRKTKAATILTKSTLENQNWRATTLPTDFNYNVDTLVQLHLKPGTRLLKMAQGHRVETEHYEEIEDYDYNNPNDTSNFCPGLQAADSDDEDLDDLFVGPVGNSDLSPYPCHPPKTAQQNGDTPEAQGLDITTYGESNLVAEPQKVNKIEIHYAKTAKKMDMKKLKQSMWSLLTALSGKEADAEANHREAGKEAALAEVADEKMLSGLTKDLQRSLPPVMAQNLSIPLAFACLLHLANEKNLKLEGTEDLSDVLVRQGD
Sequence of UniProt Q9BUK6 (Q9BUK6 whole entry, looked up): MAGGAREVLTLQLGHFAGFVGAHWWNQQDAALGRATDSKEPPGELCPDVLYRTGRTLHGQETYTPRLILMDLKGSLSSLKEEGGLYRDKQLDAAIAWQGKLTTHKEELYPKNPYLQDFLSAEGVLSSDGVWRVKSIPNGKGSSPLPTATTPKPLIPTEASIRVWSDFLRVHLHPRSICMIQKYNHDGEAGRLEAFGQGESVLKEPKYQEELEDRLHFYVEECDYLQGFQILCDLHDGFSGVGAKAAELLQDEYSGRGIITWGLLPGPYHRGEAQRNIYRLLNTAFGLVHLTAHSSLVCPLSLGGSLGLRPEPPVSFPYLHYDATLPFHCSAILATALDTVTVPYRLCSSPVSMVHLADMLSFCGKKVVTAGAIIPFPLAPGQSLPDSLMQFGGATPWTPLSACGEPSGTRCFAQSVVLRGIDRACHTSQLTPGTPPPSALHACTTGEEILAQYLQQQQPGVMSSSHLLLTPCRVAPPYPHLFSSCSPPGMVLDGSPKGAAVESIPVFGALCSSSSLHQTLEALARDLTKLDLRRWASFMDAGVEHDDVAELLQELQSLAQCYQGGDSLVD
Sequence of UniProt Q9NXX6 (Q9NXX6 whole entry, looked up): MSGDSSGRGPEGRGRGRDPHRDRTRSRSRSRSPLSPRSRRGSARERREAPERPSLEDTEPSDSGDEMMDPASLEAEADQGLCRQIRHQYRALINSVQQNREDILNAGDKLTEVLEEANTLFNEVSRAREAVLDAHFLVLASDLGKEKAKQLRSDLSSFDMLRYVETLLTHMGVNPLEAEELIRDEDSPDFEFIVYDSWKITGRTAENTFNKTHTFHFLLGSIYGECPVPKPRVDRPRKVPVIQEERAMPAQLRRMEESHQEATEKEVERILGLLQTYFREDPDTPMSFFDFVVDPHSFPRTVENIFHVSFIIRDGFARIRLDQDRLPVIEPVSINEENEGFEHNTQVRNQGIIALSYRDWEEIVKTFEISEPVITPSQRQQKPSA

Compound in one experiment: Cc1nc(Nc2ncc(C(=O)Nc3c(C)cccc3Cl)s2)cc(N2CCN(CCO)CC2)n1 [dasatinib]
As to the kind of experiment: log2 fold change, soluble protein after heating vs DMSO (PISA); higher = thermal stabilisation; K562 cells, 10 uM, 30 min; active = over 0.2 and 3.5 SD of the protein, either way, in both replicates (recomputed). The method, boiled down: (§1)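 Values are thermal stability changes relative to control samples and are taken from duplicates. They are stated as log2 fold changes. Before quantification by TMTpro 16plex LC-MS/MS with equalised channel sums, K562 cells at 2×10^6 cells/mL were treated with 10 μM compound for 30 min, heated in aliquots for 3 min across 48°C-58°C, pooled, extracted in PBS with 0.5% NP-40 at 4°C, and centrifuged at 21,000xg for 90 min to give the soluble supernatant.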
Regarding NECTIN2 (UniProt Q92692), the log2 fold change is -0.017 (inactive).
On to NCAPH (UniProt Q15003), for which the log2 fold change is -0.121 (inactive).
As for OSBPL8 (UniProt Q9BZF1), the log2 fold change is 0.066 (inactive).
On the same count and under the same terms, next, MPHOSPH10 (UniProt O00566): 0.138 (inactive); MTHFD1, A0A384N5Y3: -0.153 (inactive); OXA1L (UniProt Q15070): -0.01 (inactive).
Same read-out and setting: next, NPC1 (UniProt O15118): -0.001 (inactive); MYO19 (UniProt Q96H55): -0.111 (inactive); NCKAP1 isoform 2 (UniProt Q9Y2A7): -0.096 (inactive).
NSMCE4A (UniProt Q9NXX6): the log2 fold change is -0.051 (inactive).
MSTO1 (UniProt Q9BUK6): the log2 fold change is -0.174 (inactive).
For MUL1 (UniProt Q969V5), the log2 fold change was 0.011 (inactive).
On the same count and under the same terms, next, MKNK1 (UniProt Q9BUB5): -0.115 (inactive).
In the case of NDUFS4 (UniProt O43181), the log2 fold change is 0.087 (inactive).
In the case of NUCKS1 (UniProt Q9H1E3), the log2 fold change is 0.037 (inactive).
MSH3 (UniProt P20585): the log2 fold change was -0.038 (inactive).
For NMU (UniProt P48645), the log2 fold change is 0.16 (inactive).
On to OSTC (UniProt Q9NRP0), for which the log2 fold change was -0.059 (inactive).
The same measure, in the same setting: next, NDUFB8 (UniProt O95169): 0.056 (inactive).
Consider NFX1 (UniProt Q12986), for which the log2 fold change was 0.085 (inactive).
With ORC5 (UniProt O43913), the log2 fold change was -0.231 (inactive).
Take NUDT16 (UniProt Q96DE0): the log2 fold change was 0.058 (inactive).
Consider MRPL50 (UniProt Q8N5N7), for which the log2 fold change is 0.183 (inactive).
Turning to NOSIP (UniProt Q9Y314), the log2 fold change is -0.229 (inactive).
Turning to NSMCE2 (UniProt Q96MF7), the log2 fold change is 0.025 (inactive).
NA, A0A096LPI6: the log2 fold change was -0.005 (inactive).
MRPS35 (UniProt P82673): the log2 fold change is -0.004 (inactive).
For the target NA, A0A2R8Y3M9, the log2 fold change was -0.013 (inactive).
For MND1 (UniProt Q9BWT6), the log2 fold change is -0.037 (inactive).
Consider NOL11 (UniProt Q9H8H0), for which the log2 fold change is 0.017 (inactive).
With NCAPG (UniProt Q9BPX3), the log2 fold change is -0.085 (inactive).
OTUD4 (UniProt Q01804): the log2 fold change is 0.046 (inactive).
As for MTFR1L (UniProt Q9H019), the log2 fold change was -0.167 (inactive).
The same measure, in the same setting: the value for NFYC (UniProt Q13952) was 0.032 (inactive); that for MXRA7 (UniProt P84157) was 0.042 (inactive); that for MRPS27 isoform 2 (UniProt Q92552) was -0.104 (inactive).
For the target NCL (UniProt P19338), the log2 fold change is 0.209 (inactive).
NPEPPS (UniProt P55786): the log2 fold change is -0.083 (inactive).

Compound in the next experiment: Cc1ncc(-c2ccnc(Nc3ccc(S(C)(=O)=O)cc3)n2)n1C(C)C
The description is as above. The method, boiled down:
as §1
As to NECTIN2 (UniProt Q92692), the log2 fold change is 0.055 (inactive).
NCAPH (UniProt Q15003): the log2 fold change was 0.041 (inactive).
For OSBPL8 (UniProt Q9BZF1), the log2 fold change was -0.047 (inactive).
Regarding MPHOSPH10 (UniProt O00566), the log2 fold change was -0.199 (inactive).
Still for that read-out and setting: next, MTHFD1, A0A384N5Y3: -0.031 (inactive).
As to OXA1L (UniProt Q15070), the log2 fold change was -0.029 (inactive).
The same measure, in the same setting: next, NPC1 (UniProt O15118): 0.05 (inactive); MYO19 (UniProt Q96H55): 0.038 (inactive).
On the same count and under the same terms, next, NCKAP1 isoform 2 (UniProt Q9Y2A7): -0.04 (inactive); NSMCE4A (UniProt Q9NXX6): 0.03 (inactive).
Take MSTO1 (UniProt Q9BUK6): the log2 fold change is -0.005 (inactive).
In the case of MUL1 (UniProt Q969V5), the log2 fold change was -0.059 (inactive).
As for MKNK1 (UniProt Q9BUB5), the log2 fold change is -0.04 (inactive).
For the target NDUFS4 (UniProt O43181), the log2 fold change was -0.047 (inactive).
In the case of NUCKS1 (UniProt Q9H1E3), the log2 fold change was 0.169 (inactive).
For MSH3 (UniProt P20585), the log2 fold change is 0.052 (inactive).
Turning to NMU (UniProt P48645), the log2 fold change is -0.012 (inactive).
For OSTC (UniProt Q9NRP0), the log2 fold change was -0.029 (inactive).
The same measure, in the same setting: next, NDUFB8 (UniProt O95169): -0.04 (inactive).
NFX1 (UniProt Q12986): the log2 fold change was -0.011 (inactive).
ORC5 (UniProt O43913): the log2 fold change was -0.114 (inactive).
As to NUDT16 (UniProt Q96DE0), the log2 fold change was -0.049 (inactive).
Take MRPL50 (UniProt Q8N5N7): the log2 fold change is -0.064 (inactive).
As to NOSIP (UniProt Q9Y314), the log2 fold change was 0.247 (inactive).
For the target NSMCE2 (UniProt Q96MF7), the log2 fold change is 0.016 (inactive).
On to NA, A0A096LPI6, for which the log2 fold change is -0.04 (inactive).
As for MRPS35 (UniProt P82673), the log2 fold change is -0.071 (inactive).
Consider NA, A0A2R8Y3M9, for which the log2 fold change is 0.31 (inactive).
Regarding MND1 (UniProt Q9BWT6), the log2 fold change was -0.015 (inactive).
On the same count and under the same terms, the value for NOL11 (UniProt Q9H8H0) was 0.11 (inactive).
For the target NCAPG (UniProt Q9BPX3), the log2 fold change is 0.065 (inactive).
Same read-out and setting: next, OTUD4 (UniProt Q01804): -0.077 (inactive).
Turning to MTFR1L (UniProt Q9H019), the log2 fold change was -0.038 (inactive).
For NFYC (UniProt Q13952), the log2 fold change was -0.008 (inactive).
With MXRA7 (UniProt P84157), the log2 fold change is 0.057 (inactive).
For the target MRPS27 isoform 2 (UniProt Q92552), the log2 fold change is -0.049 (inactive).
For NCL (UniProt P19338), the log2 fold change was 0.051 (inactive).
On the same count and under the same terms, next, NPEPPS (UniProt P55786): -0.063 (inactive).
